PubChem BioAssay AID1159580 (chemical genetic matrix, 2015)
Where “and” joins values, the source holds several entries; their conditions need not be identical. Equal entries are not always repeated. The whole screen tested about 5,500 compounds, of which about 2,000 (36%) were called active. Not shown: some 18% with an inconclusive outcome. Rule as the data show it: active = normalized growth mostly below about 0.91 (no sharp cut-off); inconclusive = no clear call, values can overlap the other calls; inactive = mostly above about 0.92. The list shows a part of the results.

Experiment: chemical genetic growth profiling, strain panel (AID 1159580);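 also: tested at 20 µM; growth read once vehicle control cultures reached saturation at 30 °C; 1 = growth at the plate median or of vehicle wells; lower values mean less growth of the strain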
Settings: growth OD

Measured: normalized growth

CC1=C(CC(=O)O)c2cc(F)ccc2/C1=C\c1ccc(S(C)=O)cc1 (stereo unspecified)
inactive: S. cerevisiae deletion strains, locus YJR075W, strain HOC1, active compounds read low 1 | S. cerevisiae deletion strains, locus YKL009W, strain mrt4, active compounds read low 0.993 | S. cerevisiae deletion strains, locus YKL068W, active compounds read low 1.01 | S. cerevisiae deletion strains, locus YKL085W, strain MDH1 (second series), active compounds read low 1.02 | S. cerevisiae deletion strains, locus YKL085W, strain MDH1, active compounds read low 1.02 | S. cerevisiae deletion strains, locus YKL160W, strain elf1, active compounds read low 1 | S. cerevisiae deletion strains, locus YKL190W, strain CNB1, active compounds read low 1.01 | S. cerevisiae deletion strains, locus YKR001C, strain vps1, active compounds read low 0.997 | S. cerevisiae deletion strains, locus YKR026C, strain gcn3, active compounds read low 1.01 | S. cerevisiae deletion strains, locus YKR091W, strain srl3, active compounds read low 1.02 | S. cerevisiae deletion strains, locus YLL001W, strain dnm1, active compounds read low 0.998 | S. cerevisiae deletion strains, locus YLL026W, active compounds read low 1.03 | S. cerevisiae deletion strains, locus YLL041C, strain sdh2, active compounds read low 1.02 | S. cerevisiae deletion strains, locus YLR027C, strain aat2, active compounds read low 1.02 | S. cerevisiae deletion strains, locus YLR039C, strain RIC1, active compounds read low 1.01 | S. cerevisiae deletion strains, locus YLR058C, strain SHM2, active compounds read low 1 | S. cerevisiae deletion strains, locus YLR102C, strain apc9, active compounds read low 1.02 | S. cerevisiae deletion strains, locus YLR113W, strain HOG1, active compounds read low 1 | S. cerevisiae deletion strains, locus YLR221C, strain rsa3, active compounds read low 0.999 | S. cerevisiae deletion strains, locus YLR258W, strain gsy2, active compounds read low 1.01 | S. cerevisiae deletion strains, locus YLR262C, strain YPT6 (second series), active compounds read low 1.02 | S. cerevisiae deletion strains, locus YLR262C, strain YPT6, active compounds read low 0.995 | S. cerevisiae deletion strains, locus YLR268W, strain sec22, active compounds read low 1.06 | S. cerevisiae deletion strains, locus YLR320W, strain mms22, active compounds read low 1 | S. cerevisiae deletion strains, locus YLR330W, strain CHS5, active compounds read low 1.01 | S. cerevisiae deletion strains, locus YLR342W, strain FKS1 (second series), active compounds read low 1.02 | S. cerevisiae deletion strains, locus YLR342W, strain FKS1, active compounds read low 0.99 | S. cerevisiae deletion strains, locus YLR357W, strain rsc2, active compounds read low 1.05 | S. cerevisiae deletion strains, locus YLR370C, strain arc18, active compounds read low 1.03 | S. cerevisiae deletion strains, locus YLR371W, strain rom2, active compounds read low 1.03 | S. cerevisiae deletion strains, locus YLR384C, strain iki3, active compounds read low 1.02 | S. cerevisiae deletion strains, locus YLR418C, strain cdc73, active compounds read low 1.02 | S. cerevisiae deletion strains, locus YML016C, strain PPZ1, active compounds read low 1 | S. cerevisiae deletion strains, locus YML032C, strain rad52, active compounds read low 1.03 | S. cerevisiae deletion strains, locus YML120C, strain ndi1, active compounds read low 1.03 | S. cerevisiae deletion strains, locus YML124C, strain tub3, active compounds read low 1.01 | S. cerevisiae deletion strains, locus YMR058W, strain fet3, active compounds read low 1.03 | S. cerevisiae deletion strains, locus YMR078C, strain ctf18, active compounds read low 1.01 | S. cerevisiae deletion strains, locus YMR125W, strain sto1, active compounds read low 1.02 | S. cerevisiae deletion strains, locus YMR129W, active compounds read low 1.02 | S. cerevisiae deletion strains, locus YMR205C, strain PFK2, active compounds read low 1.03 | S. cerevisiae deletion strains, locus YMR223W, strain ubp8, active compounds read low 0.995 | S. cerevisiae deletion strains, locus YMR231W, strain pep5, active compounds read low 1.02 | S. cerevisiae deletion strains, locus YMR263W, strain SAP30, active compounds read low 1.01 | S. cerevisiae deletion strains, locus YMR307W, strain GAS1, active compounds read low 1 and 1.02 | S. cerevisiae deletion strains, locus YNL067W, strain RPL9B, active compounds read low 1.01 | S. cerevisiae deletion strains, locus YNL071W, strain lat1, active compounds read low 1.02 | S. cerevisiae deletion strains, locus YNL128W, strain TEP1, active compounds read low 1.03 | S. cerevisiae deletion strains, locus YNL153C, strain GIM3, active compounds read low 1.01 and 1.06 | S. cerevisiae deletion strains, locus YNL175C, strain NOP13, active compounds read low 1.02 | S. cerevisiae deletion strains, locus YNL183C, strain NPR1, active compounds read low 0.946 | S. cerevisiae deletion strains, locus YNL197C, strain WHI3, active compounds read low 1.02 | S. cerevisiae deletion strains, locus YNL209W, strain ssb2, active compounds read low 1.02 | S. cerevisiae deletion strains, locus YNL224C, strain SQS1, active compounds read low 1.02 | S. cerevisiae deletion strains, locus YNL233W, strain BNI4, active compounds read low 1.01 | S. cerevisiae deletion strains, locus YNL248C, strain rpa49, active compounds read low 1 | S. cerevisiae deletion strains, locus YNL250W, strain rad50, active compounds read low 1.01 | S. cerevisiae deletion strains, locus YNL271C, strain bni1, active compounds read low 1.01 | S. cerevisiae deletion strains, locus YNL298W, strain CLA4, active compounds read low 0.991 | S. cerevisiae deletion strains, locus YNL307C, strain MCK1, active compounds read low 1.03 | S. cerevisiae deletion strains, locus YNL322C, strain KRE1 (second series), active compounds read low 1.02 | S. cerevisiae deletion strains, locus YNL322C, strain KRE1, active compounds read low 1.01 | S. cerevisiae deletion strains, locus YNR049C, strain mso1, active compounds read low 1.03 | S. cerevisiae deletion strains, locus YNR052C, strain pop2, active compounds read low 1.02 | S. cerevisiae deletion strains, locus YOL006C, strain TOP1, active compounds read low 0.99 | S. cerevisiae deletion strains, locus YOL012C, strain htz1 1.13 | S. cerevisiae deletion strains, locus YOL147C, strain pex11, active compounds read low 1.02 | S. cerevisiae deletion strains, locus YOR001W, strain rrp6, active compounds read low 1.04 | S. cerevisiae deletion strains, locus YOR061W, strain CKA2, active compounds read low 1 | S. cerevisiae deletion strains, locus YOR069W, strain VPS5, active compounds read low 1.01 | S. cerevisiae deletion strains, locus YOR070C, strain gyp1, active compounds read low 1.01 | S. cerevisiae deletion strains, locus YOR080W, strain dia2, active compounds read low 1.04 | S. cerevisiae deletion strains, locus YOR083W, strain WHI5 (second series), active compounds read low 1.03 | S. cerevisiae deletion strains, locus YOR083W, strain WHI5, active compounds read low 0.986 | S. cerevisiae deletion strains, locus YOR106W, strain vam3, active compounds read low 1.01 | S. cerevisiae deletion strains, locus YOR136W, strain idh2, active compounds read low 1.01 | S. cerevisiae deletion strains, locus YOR144C, strain elg1, active compounds read low 1.02 | S. cerevisiae deletion strains, locus YOR184W, strain ser1, active compounds read low 1.01 | S. cerevisiae deletion strains, locus YOR231W, strain MKK1, active compounds read low 0.975 | S. cerevisiae deletion strains, locus YOR265W, strain rbl2, active compounds read low 1.02 | S. cerevisiae deletion strains, locus YOR270C, strain vph1, active compounds read low 1.04 | S. cerevisiae deletion strains, locus YOR290C, strain snf2, active compounds read low 1.02 | S. cerevisiae deletion strains, locus YOR316C, strain cot1, active compounds read low 1.02 | S. cerevisiae deletion strains, locus YPL051W, strain arl3, active compounds read low 0.996 | S. cerevisiae deletion strains, locus YPL055C, strain LGE1, active compounds read low 0.98 | S. cerevisiae deletion strains, locus YPL078C, strain atp4, active compounds read low 1.01 | S. cerevisiae deletion strains, locus YPL106C, strain sse1, active compounds read low 1.03 | S. cerevisiae deletion strains, locus YPL240C, strain hsp82, active compounds read low 1.02 | S. cerevisiae deletion strains, locus YPL241C, strain CIN2, active compounds read low 1.01 | S. cerevisiae deletion strains, locus YPL256C, strain CLN2, active compounds read low 0.994 | S. cerevisiae deletion strains, locus YPR119W, strain clb2, active compounds read low 1.02 | S. cerevisiae deletion strains, locus YPR141C, strain kar3, active compounds read low 1.02 | S. cerevisiae deletion strains, locus YPR163C, strain tif3, active compounds read low 1.02 | S. cerevisiae deletion strains, locus YPR167C, strain met16, active compounds read low 1.02 | S. cerevisiae deletion strains, strain wtn01, active compounds read low 1.03 | S. cerevisiae strains, strain wild type, active compounds read low 1.01
